Source: PubChem BioAssay (Tox21)
Records with an inconclusive call do not appear. Active and inactive are the calls of the source. Unless noted, calls come from the whole dose curve; as a rule, active = well fitted curve in the direction sought with a large enough effect in the repeat runs; inconclusive = weak or mixed curves; inactive = no such curve, though single readings can be large; an effect the other way counts as inactive or inconclusive.

Experiments:
[1] = target: Aryl hydrocarbon receptor (Homo sapiens) (UniProt P35869); assay: qHTS assay to identify small molecule that activate the aryl hydrocarbon receptor (AhR) signaling pathway (AID 743085);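 note: HG2L7.5c1 human HepG2 liver cells with stably integrated DRE-driven firefly reporter; series mostly up to about 70 µM; nearly all actives have a fitted effect of over 15% in size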
Sequence of Aryl hydrocarbon receptor (Homo sapiens) (P35869 whole entry, looked up): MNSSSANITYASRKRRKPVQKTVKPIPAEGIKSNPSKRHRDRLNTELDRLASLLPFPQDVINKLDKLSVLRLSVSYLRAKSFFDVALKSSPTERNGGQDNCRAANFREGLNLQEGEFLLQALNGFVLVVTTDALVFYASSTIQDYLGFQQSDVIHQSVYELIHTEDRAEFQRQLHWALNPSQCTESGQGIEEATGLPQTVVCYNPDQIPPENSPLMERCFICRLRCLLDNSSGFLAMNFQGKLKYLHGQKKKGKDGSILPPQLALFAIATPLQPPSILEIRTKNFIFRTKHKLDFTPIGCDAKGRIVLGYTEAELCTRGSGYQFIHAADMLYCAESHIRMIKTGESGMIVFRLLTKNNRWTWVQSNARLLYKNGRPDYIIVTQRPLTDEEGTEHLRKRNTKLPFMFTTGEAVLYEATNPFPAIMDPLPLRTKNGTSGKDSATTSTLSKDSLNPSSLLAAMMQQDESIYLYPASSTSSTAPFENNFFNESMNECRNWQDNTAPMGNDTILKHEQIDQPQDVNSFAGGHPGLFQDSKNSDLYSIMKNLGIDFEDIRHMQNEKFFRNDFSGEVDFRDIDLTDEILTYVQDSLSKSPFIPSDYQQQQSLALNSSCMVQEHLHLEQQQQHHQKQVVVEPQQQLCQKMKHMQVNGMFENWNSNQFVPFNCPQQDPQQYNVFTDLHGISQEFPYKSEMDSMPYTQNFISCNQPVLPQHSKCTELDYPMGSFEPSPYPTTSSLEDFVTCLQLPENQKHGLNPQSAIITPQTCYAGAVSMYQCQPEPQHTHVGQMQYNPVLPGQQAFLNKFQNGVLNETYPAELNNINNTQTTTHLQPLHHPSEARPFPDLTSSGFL
Outline: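 AhR agonist activity is inferred from enhanced light output of a DRE-controlled firefly luciferase reporter in HepG2 cells, measured with ONE-Glo following 24 h treatment at 37C.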

[2] = qHTS assay to identify small molecule that activate the aryl hydrocarbon receptor (AhR) signaling pathway - cell viability counter screen (AID 743086);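 note: HepG2 liver cells carrying the AhR DRE luciferase reporter; series mostly up to about 70 µM; nearly all actives have a fitted effect of over 45% in size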
Outline: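 HepG2-AhR-luc (HG2L7.5c1) cells, 4000/well, were preincubated 5 h at 37C, exposed to compound in qHTS format for 24 hr at 37C, then given CellTiter-Fluor for 30 min; viability was read as fluorescence in the reporter wells.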

[3] = target: Peroxisome proliferator-activated receptor gamma (Homo sapiens) (UniProt P37231); assay: qHTS assay to identify small molecule agonists of the peroxisome proliferator-activated receptor gamma (PPARg) signaling pathway (AID 743094; active = well fitted activation curve with a large enough effect in the signal ratio in the repeat runs, not every such curve was filed as active; the % refers to the signal ratio)
Sequence of Peroxisome proliferator-activated receptor gamma (Homo sapiens) (P37231 whole entry, looked up): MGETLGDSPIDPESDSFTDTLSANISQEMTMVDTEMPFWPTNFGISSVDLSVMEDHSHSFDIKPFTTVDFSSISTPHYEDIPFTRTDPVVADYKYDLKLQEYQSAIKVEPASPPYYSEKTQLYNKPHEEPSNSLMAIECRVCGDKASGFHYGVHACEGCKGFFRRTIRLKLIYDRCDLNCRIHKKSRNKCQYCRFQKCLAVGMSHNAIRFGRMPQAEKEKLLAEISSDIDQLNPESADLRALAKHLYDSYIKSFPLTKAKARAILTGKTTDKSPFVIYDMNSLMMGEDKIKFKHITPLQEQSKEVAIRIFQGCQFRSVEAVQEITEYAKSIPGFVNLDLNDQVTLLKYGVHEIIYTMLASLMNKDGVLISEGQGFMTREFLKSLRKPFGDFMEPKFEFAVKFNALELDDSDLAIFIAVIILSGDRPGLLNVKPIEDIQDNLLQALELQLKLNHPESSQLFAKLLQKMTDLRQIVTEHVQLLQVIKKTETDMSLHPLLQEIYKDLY
Outline: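 GeneBLAzer PPARg UAS-bla HEK293H cells carrying a stably integrated beta-lactamase reporter were pre-incubated 5 h at 37C, then exposed to compounds in DMSO for 17 h at 37C; LiveBLAzer B/G FRET substrate was added for 1 h at room temperature and fluorescence read.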

[4] = target: Peroxisome proliferator-activated receptor gamma (Homo sapiens) (UniProt P37231); assay: qHTS assay to identify small molecule antagonists of the peroxisome proliferator-activated receptor gamma (PPARg) signaling pathway (AID 743191; calls by dose curve; note: series mostly up to about 63 µM; nearly all actives have a fitted effect of over 30% in size)
Outline: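 GeneBLAzer PPARg UAS-bla HEK293H cells carrying a UAS-driven beta-lactamase reporter were plated at 3000 cells/well, preincubated 5 h at 37C, then given compound for 17 h at 37C; LiveBLAzer B/G FRET substrate was read after 1 h at room temperature.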

[5] = qHTS assay to identify small molecule antagonists of the peroxisome proliferator-activated receptor gamma (PPARg) signaling pathway - cell viability counter screen (AID 743194); note: nearly all actives have a fitted effect of over 55% in size
Outline: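 PPARg-UAS-bla HEK293H cells were plated, rested 5 h at 37 C, then treated with compounds plus rosiglitazone (50 nM final) for 17 h at 37 C; viability was then read by CellTiter-Glo luminescence after 30 min at room temperature.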

[6] = qHTS assay for small molecule agonists of the antioxidant response element (ARE) signaling pathway - cell viability counter screen (AID 743203; calls by dose curve; note: nearly all actives have a fitted effect of over 55% in size)
Outline: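 CellSensor ARE-bla HepG2 cells, 2,000 per well, rested 5 hrs at 37C/5% CO2, then exposed to compound in DMSO for 16 hrs; viability read as CellTiter-Glo luminescence after 30 min at room temperature, in the reporter wells.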

[7] = qHTS assay for small molecule activators of the heat shock response signaling pathway - cell viability counter screen (AID 743209); note: nearly all actives have a fitted effect of over 50% in size
Outline: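 CellSensor HSE-bla HeLa cells, plated overnight at 37 C/5% CO2, were exposed to compounds in DMSO for 5 h at 37 C. Viability was then read in the same wells by CellTiter-Glo luminescence after 30 min at room temperature.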

[8] = qHTS assay for small molecule activators of the heat shock response signaling pathway (AID 743210; active = well fitted activation curve with a large enough effect in the signal ratio in the repeat runs, with a control signal flat, not every such curve was filed as active; the % refers to the signal ratio;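 note: HeLa cells with beta-lactamase reporter driven by heat shock elements; series mostly up to about 63 µM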)
Outline: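 Reporter gene assay: HeLa cells stably bearing an HSE-bla construct, compound treatment 5 h at 37 C, LiveBLAzer substrate 2.5 h at RT, fluorescence intensity.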

[9] = qHTS assay to identify small molecule agonists of the peroxisome proliferator-activated receptor delta (PPARd) signaling pathway - cell viability counter screen (AID 743211); note: nearly all actives have a fitted effect of over 55% in size
Outline: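 qHTS cell viability: PPARd-bla HEK293H; 17 h cpd, 37C; CellTiter-Glo, luminescence at 30 min RT.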

[10] = qHTS assay to identify small molecule antagonists of the peroxisome proliferator-activated receptor delta (PPARd) signaling pathway - cell viability counter screen (AID 743213); note: nearly all actives have a fitted effect of over 50% in size
Outline: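 HEK293H PPARd UAS-bla cells, 5 h pre-incubation, compound + L165041 300 nM final, 17 h 37 C; B/G FRET substrate 2 h RT; then CellTiter-Glo 30 min RT, luminescence.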

[11] = target: Bile acid receptor (Homo sapiens) (UniProt Q96RI1); assay: qHTS assay to identify small molecule antagonists of the farnesoid-X-receptor (FXR) signaling pathway (AID 743217; active = well fitted inhibition curve with a large enough effect in the signal ratio in the repeat runs, not every such curve was filed as active; the % refers to the signal ratio)
Sequence of Bile acid receptor (Homo sapiens) (Q96RI1 whole entry, looked up): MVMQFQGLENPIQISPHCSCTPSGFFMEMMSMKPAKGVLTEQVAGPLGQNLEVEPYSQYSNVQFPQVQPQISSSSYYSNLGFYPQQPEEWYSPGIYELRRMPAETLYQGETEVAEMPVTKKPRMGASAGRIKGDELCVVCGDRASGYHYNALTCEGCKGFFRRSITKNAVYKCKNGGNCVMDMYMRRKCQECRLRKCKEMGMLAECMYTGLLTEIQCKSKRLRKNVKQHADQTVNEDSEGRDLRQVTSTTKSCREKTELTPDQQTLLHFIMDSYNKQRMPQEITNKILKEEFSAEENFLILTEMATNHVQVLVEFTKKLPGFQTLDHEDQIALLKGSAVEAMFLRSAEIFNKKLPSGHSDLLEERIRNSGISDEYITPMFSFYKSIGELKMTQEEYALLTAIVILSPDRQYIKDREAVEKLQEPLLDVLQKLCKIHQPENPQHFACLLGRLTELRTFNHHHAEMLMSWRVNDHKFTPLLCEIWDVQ
Outline: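 FXR-UAS-bla HEK 293T cells pre-incubated 5 h at 37 °C, then exposed to compounds with chenodeoxycholic acid (50 uM final) for 16 h at 37 °C. Beta-lactamase reporter read by LiveBLAzer B/G FRET substrate fluorescence after 2 h at room temperature.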

[12] = qHTS assay to identify small molecule antagonists of the farnesoid-X-receptor (FXR) signaling pathway - cell viability counter screen (AID 743221; active = well fitted cell-killing curve with a large enough effect in the repeat runs, not every such curve was filed as active; note: nearly all actives have a fitted effect of over 50% in size)
Outline: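 After a 5 h settling period, FXR-bla HEK 293T cells receive compound and chenodeoxycholic acid (50 uM final) and incubate 16 h at 37 C; CellTiter-Glo luminescence, read after 30 min at room temperature, reports cell viability.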

[13] = target: Peroxisome proliferator-activated receptor delta (Homo sapiens) (UniProt Q03181); assay: qHTS assay to identify small molecule agonists of the peroxisome proliferator-activated receptor delta (PPARd) signaling pathway (AID 743212; calls by dose curve)
Sequence of Peroxisome proliferator-activated receptor delta (Homo sapiens) (Q03181 whole entry, looked up): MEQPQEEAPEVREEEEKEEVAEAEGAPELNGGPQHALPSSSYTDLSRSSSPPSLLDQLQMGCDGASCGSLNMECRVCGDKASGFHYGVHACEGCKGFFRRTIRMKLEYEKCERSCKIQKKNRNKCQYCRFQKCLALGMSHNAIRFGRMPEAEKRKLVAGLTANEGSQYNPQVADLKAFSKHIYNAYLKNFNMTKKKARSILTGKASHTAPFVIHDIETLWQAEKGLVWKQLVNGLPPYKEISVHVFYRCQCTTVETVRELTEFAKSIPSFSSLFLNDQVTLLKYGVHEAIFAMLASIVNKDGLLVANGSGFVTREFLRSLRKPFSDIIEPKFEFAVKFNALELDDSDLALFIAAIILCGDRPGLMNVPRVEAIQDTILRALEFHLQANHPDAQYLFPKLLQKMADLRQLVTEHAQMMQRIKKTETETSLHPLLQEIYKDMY
Outline: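 A PPARd-bla HEK293H line with beta-lactamase under an Upstream Activator Sequence is treated with compounds at 37 C. Substrate loading for 2 h at room temperature precedes the fluorescence measurement.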

[14] = target: Peroxisome proliferator-activated receptor delta (Homo sapiens) (UniProt Q03181); assay: qHTS assay to identify small molecule antagonists of the peroxisome proliferator-activated receptor delta (PPARd) signaling pathway (AID 743215; active = well fitted inhibition curve with a large enough effect in the signal ratio in the repeat runs, not every such curve was filed as active; the % refers to the signal ratio;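 note: cells stimulated with agonist L165041 at 300 nM final during compound exposure; series mostly up to about 62 µM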)
Outline: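 PPARd UAS-bla HEK293H cells were pre-incubated 5 h at 37 C, then given test compounds in DMSO plus agonist L165041 (300 nM final). After 17 h at 37 C, beta-lactamase FRET substrate was added; fluorescence read after 2 h at room temperature.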

[15] = qHTS assay to identify small molecule agonists of the farnesoid-X-receptor (FXR) signaling pathway - cell viability counter screen (AID 743218); note: nearly all actives have a fitted effect of over 45% in size
Outline: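 FXR-UAS-bla HEK 293T cells, plated 5 h at 37 C, were exposed to compounds for 16 h at 37 C. CellTiter-Glo was then added to the same wells as the bla readout; luminescence read after 30 min at room temperature.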

[16] = target: Vitamin D3 receptor (Homo sapiens) (UniProt P11473); assay: qHTS assay to identify small molecule agonists of the vitamin D receptor (VDR) signaling pathway (AID 743222; calls by dose curve)
Sequence of Vitamin D3 receptor (Homo sapiens) (P11473 whole entry, looked up): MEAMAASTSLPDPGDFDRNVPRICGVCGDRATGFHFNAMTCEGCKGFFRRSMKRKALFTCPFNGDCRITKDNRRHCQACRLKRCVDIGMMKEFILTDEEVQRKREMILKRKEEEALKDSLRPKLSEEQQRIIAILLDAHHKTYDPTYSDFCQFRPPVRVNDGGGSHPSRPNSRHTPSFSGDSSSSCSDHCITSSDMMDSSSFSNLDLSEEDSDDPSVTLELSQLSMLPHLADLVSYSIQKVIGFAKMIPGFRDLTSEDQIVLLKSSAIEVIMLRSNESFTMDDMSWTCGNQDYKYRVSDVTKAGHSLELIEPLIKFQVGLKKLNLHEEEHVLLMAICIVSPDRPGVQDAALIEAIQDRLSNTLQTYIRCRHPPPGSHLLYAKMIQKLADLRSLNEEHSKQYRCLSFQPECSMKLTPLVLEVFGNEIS
Outline: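 VDR-bla cells were plated 4 h at 37C/5% CO2, then exposed to compounds in DMSO for 16 h. After LiveBLAzer B/G FRET substrate addition and 2 h at room temperature, beta-lactamase reporter fluorescence was read.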

[17] = target: Vitamin D3 receptor (Homo sapiens) (UniProt P11473); assay: qHTS assay to identify small molecule antagonists of the vitamin D receptor (VDR) signaling pathway (AID 743223; active = well fitted inhibition curve with a large enough effect in the signal ratio in the repeat runs, not every such curve was filed as active; the % refers to the signal ratio)
Outline: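 Reporter line VDR-bla; stimulus 1alpha,25-(OH)2 vitamin D3, 3 nM final; compound co-addition, 16 h 37C/5% CO2; LiveBLAzer B/G substrate 2 h RT; fluorescence intensity.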

[18] = qHTS assay to identify small molecule agonists of the vitamin D receptor (VDR) signaling pathway - cell viability counter screen (AID 743224); note: series mostly up to about 63 µM; nearly all actives have a fitted effect of over 50% in size
Outline: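 VDR-bla cells were preincubated 4 h at 37C/5% CO2, then exposed to compounds for 16 h. After the 2 h room-temperature bla FRET read, CellTiter-Glo was added to the same wells and luminescence read after 30 min.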

[19] = qHTS assay for small molecule agonists of the antioxidant response element (ARE) signaling pathway (AID 743202; active = well fitted activation curve with a large enough effect in the signal ratio in the repeat runs, not every such curve was filed as active; the % refers to the signal ratio)
Outline: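 Compounds delivered in DMSO to ARE-bla HepG2 cells (2,000 cells/well, pre-incubated 5 h) and left 16 h at 37 C. LiveBLAzer B/G FRET substrate then added for 2 h at RT before fluorescence reading.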

[20] = target: Bile acid receptor (Homo sapiens) (UniProt Q96RI1); assay: qHTS assay to identify small molecule agonists of the farnesoid-X-receptor (FXR) signaling pathway (AID 743220; active = well fitted activation curve with a large enough effect in the signal ratio in the repeat runs, not every such curve was filed as active; the % refers to the signal ratio)
Outline: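 Beta-lactamase reporter under UAS control in GeneBLAzer FXR HEK 293T cells (5000/well) measured with LiveBLAzer FRET substrate after 2 h at room temperature. Compound exposure lasted 16 h at 37C.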
% is set by controls: 0 for no effect and ±100 for the full control effect.

COc1c(N2CCNC(C)C2)c(F)cc2c(=O)c(C(=O)O)cn(C3CC3)c12 (stereo not given)
inactive: Potency [1] | Potency [2] | Potency [3] | Potency [4] | outcome [5] | outcome [6] | outcome [7] | outcome [8] | outcome [9] | outcome [10] | outcome [11] | outcome [12]

CCN(CC#N)c1cccc(C)c1
inactive: Potency [1] | Potency [2] | Potency [3] | outcome [5] | outcome [6] | outcome [7] | outcome [8] | outcome [9] | outcome [13] | outcome [10] | outcome [14] | outcome [15] | outcome [12] | outcome [16] | outcome [17] | outcome [18]

CC(=O)N1C[C@H](O)C[C@H]1C(=O)O
inactive: Potency [1] | Potency [2] | outcome [5] | Potency [19] | outcome [6] | outcome [7] | outcome [8] | outcome [9] | outcome [13] | outcome [10] | outcome [14] | outcome [11] | outcome [15] | outcome [20] | outcome [12] | outcome [16] | outcome [17] | outcome [18]

Cc1cc(C)c(N=Nc2c(O)c(S(=O)(=O)O)cc3cc(S(=O)(=O)O)ccc23)cc1C
inactive: activation [1] -3.38% [at 8.47 µM] | viability change, negative = cytotoxic [2] -19.3% [at 8.47 µM] | activity change, negative = cytotoxicity [5] -10.4% [at 5.95 µM] | activation [19] -8.59% [at 8.36 µM] | viability change, negative = cytotoxic [6] -2.33% [at 8.36 µM] | activity change, negative = cytotoxicity [7] -2.28% [at 5.95 µM] | activation [8] -0.565% [at 5.95 µM] | activity change, negative = cytotoxicity [9] -0.611% [at 5.95 µM] | activation [13] 6.93% [at 5.95 µM] | ratio activity, negative = inhibition [14] 0.853% [at 6.26 µM] | viability change, negative = cytotoxic [15] 0.0024% [at 5.95 µM] | activity change, negative = cytotoxicity [12] 0.502% [at 5.95 µM] | activation [16] 0.83% [at 6.01 µM] | activity change, negative = inhibition [17] -3.01% [at 6.95 µM]

O=C1CCCCCCCCCCCCCCO1
inactive: Potency [1] | Potency [2] | Potency [3] | outcome [5] | outcome [6] | outcome [7] | outcome [8] | outcome [9] | outcome [13] | outcome [10] | outcome [14] | outcome [12] | outcome [16] | outcome [18]

CCCCCCCC1CCCC1=O (stereo not given)
inactive: Potency [1] | Potency [2] | Potency [4] | outcome [5] | Potency [19] | outcome [6] | outcome [7] | outcome [8] | outcome [9] | outcome [13] | outcome [14] | outcome [15] | outcome [12] | outcome [18]

C[N+]1(C)CCCC(OC(=O)C(O)(c2ccccc2)c2ccccc2)C1 (stereo not given)
inactive: Potency [1] | Potency [2] | outcome [5] | Potency [19] | outcome [6] | outcome [7] | outcome [8] | outcome [9] | outcome [13] | outcome [10] | outcome [14] | outcome [11] | outcome [15] | outcome [12] | outcome [17] | outcome [18]

CC(=O)N[C@H]1[C@H]([C@H](O)[C@H](O)CO)OC(C(=O)O)=C[C@@H]1N=C(N)N
inactive: Potency [1] | Potency [2] | Potency [3] | outcome [5] | outcome [6] | outcome [7] | outcome [8] | outcome [9] | outcome [13] | outcome [10] | outcome [14] | outcome [15] | outcome [12] | outcome [16] | outcome [18]

CCCCc1ccc2c(n1)[C@@H](c1ccc(OC)cc1C[C@H](C)C(=O)O)[C@H](C(=O)O)[C@H]2c1ccc2c(c1)OCO2
inactive: Potency [1] | Potency [2] | Potency [4] | outcome [5] | Potency [19] | outcome [6] | outcome [7] | outcome [8] | outcome [9] | outcome [10] | outcome [11] | outcome [15] | outcome [12] | outcome [16] | outcome [17] | outcome [18]
